Here are results for four compounds from PubChem BioAssay.

The source made the active and inactive calls.

Experiment [1] can be described thus: compound effects on differentiated 3T3-L1 adipocyte viability – cell-based, 3T3-L1 adipocytes, calcein-AM fluorescence, 48 h, basal, profiling panel (AID 1163). Particulars: 3T3-L1 adipocytes viability, higher = more signal.
A short description of experiment [2]: compound effects on hepatocellular carcinoma cell viability – HepG2, calcein-AM fluorescence, 48 h, basal, profiling panel (AID 1164). Particulars: higher = more signal.
The nature of experiment [3]: compound effects on multiple myeloma cell viability – MM1S, calcein-AM fluorescence, 48 h, basal, profiling panel (AID 1165).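 Further: viability of MM1S multiple myeloma cells under basal unstimulated conditions.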 Particulars: higher = more signal.
A short description of experiment [4]: calcein-AM signal in unstimulated myeloma cells – cell-based, calcein-AM fluorescence, 48 h, PK04 Diversity Set, profiling panel (AID 1166).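 Further: cells grown under basal conditions without added stimulus.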 The following applies: RPMI8226 myeloma viability, higher = more signal.
Experiment [5] in a line: JC-1 mitochondrial signal, unstimulated HepG2 cells – cell-based, JC-1 fluorescence, 24 h, 100 nL compound, profiling panel (AID 1167). The following applies: HepG2 mitochondrial potential, higher = more signal.
Experiment [6] can be described thus: JC-1 mitochondrial signal, unstimulated adipocytes – cell-based, JC-1 fluorescence, 3T3-L1 adipocytes, 24 h, 100 nL compound, profiling panel (AID 1168). The following applies: JC-1 mitochondrial fluorescence, higher = more signal, called active from +8 up or from −8 down.
The nature of experiment [7]: JC-1 mitochondrial signal, unstimulated myeloma cells – cell-based, JC-1 fluorescence, RPMI8226, 24 h, 100 nL compound, profiling panel (AID 1169). The following applies: JC-1 mitochondrial potential fluorescence, higher = more signal.
A short description of experiment [8]: JC-1 mitochondrial signal, unstimulated MM1S myeloma – cell-based, JC-1 fluorescence, 24 h, 100 nL compound, profiling panel (AID 1170). Particulars: MM1S mitochondrial potential, higher = more signal.
A short description of experiment [9]: resazurin metabolic signal in A549 cells – cell-based, resazurin fluorescence, 24 h, PK04 Diversity Set, profiling panel (AID 1171). Particulars: A549 viability, higher = more signal, called active from +8 up or from −8 down.
A short description of experiment [10]: resazurin metabolic signal in HepG2 cells – cell-based, resazurin fluorescence, 24 h, PK04 Diversity Set, profiling panel (AID 1172). The following applies: HepG2 viability, higher = more signal. (In general: Alamar Blue is a resazurin reagent that responds to reducing activity.)
The nature of experiment [11]: budding yeast growth changes without added modifier – OD600, strain BY4716, 24 h, basal condition, primary screen (AID 1173). The following applies: S. cerevisiae BY4716 growth, OD600, 24 h; higher = more signal, called active from +8 up or from −8 down.
Experiment [12] can be described thus: viability profiling in MM1S myeloma cells – cell-based, resazurin fluorescence, basal, 24 h, PK04 Diversity Set, profiling panel (AID 1174). The following applies: higher = more signal, called active from +8 up or from −8 down.
Experiment [13] concerns the target Dihydroorotate dehydrogenase (quinone), mitochondrial (Plasmodium falciparum (isolate 3D7)) (UniProt Q08210). Kind of experiment: inhibition of P. falciparum DHODH – biochemical, C-terminal His tag, absorbance 600 nm, primary screen (AID 1175).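 Further: recombinant parasite enzyme with a five histidine tag at its C terminus.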 Particulars: PfDHODH enzyme, DCIP absorbance 600 nm; higher = more signal, called active from +8 up or from −8 down.
A short description of experiment [14]: growth modulation of vineyard yeast isolate – strain RM11-1a, OD600, basal, 24 h, primary screen (AID 1177).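 Further: cultures grown under basal conditions with no added stressor.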 Particulars: S. cerevisiae RM11-1a growth, OD600, 24 h; higher = more signal, called active from +8 up or from −8 down.
Experiment [15] in a line: growth of efflux-deficient E. coli DRC39 – strain DRC39, OD650, 24 h, E. coli filamentation inducers, primary screen (AID 1178).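 Further: growth measured as culture turbidity by optical density at 650 nm.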 The following applies: E. coli DRC39 acrAB, higher = more signal, called active from +8 up or from −8 down.
The nature of experiment [16]: growth of efflux-deficient E. coli DRC39 – strain DRC39, OD650, 48 h, E. coli filamentation inducers, primary screen (AID 1179).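 Further: screen aims at cell division blockers that make cells filament.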 The following applies: E. coli DRC39 delta-acrAB growth, higher = more signal, called active from +8 up or from −8 down.
The nature of experiment [17]: viability profiling in RPMI8226 myeloma cells – cell-based, resazurin fluorescence, basal, 24 h, PK04 Diversity Set, profiling panel (AID 1180).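 Further: RPMI8826 multiple myeloma cell line at 5000 cells per well.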 The following applies: higher = more signal.
Experiment [18] deals with E3 ubiquitin-protein ligase XIAP (Homo sapiens) (UniProt P98170). The experiment in a line: small molecules binding XIAP protein – biophysical, small-molecule microarray, fluorescence 635 nm, primary screen (AID 1181).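 Further: score merges 667 nm emission and signal to noise over triplicate slides.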 Particulars: higher = more signal.
The test system of experiment [19] is XIP peptide (Xip251-270) binding. Kind of experiment: XIP fragment 251-270 binding compounds – biochemical, small-molecule microarray, fluorescence 635/667 nm, 0.1 µg/mL protein, primary screen (AID 1182). Particulars: fluorescent protein binding, 635 nm, higher = more signal, called active from +8 up or from −8 down.
For the next experiment, the system named is XIP peptide (Xip251-270). Kind of experiment: compounds binding XIP fragment 251-270 – biochemical, small-molecule microarray, fluorescence 635/667 nm, 0.5 µg/mL protein, primary screen (AID 1183). Particulars: fluorescence 635 nm, higher = more signal.

Sequence of E3 ubiquitin-protein ligase XIAP (Homo sapiens) (P98170 whole entry, looked up, the tested form may be a part): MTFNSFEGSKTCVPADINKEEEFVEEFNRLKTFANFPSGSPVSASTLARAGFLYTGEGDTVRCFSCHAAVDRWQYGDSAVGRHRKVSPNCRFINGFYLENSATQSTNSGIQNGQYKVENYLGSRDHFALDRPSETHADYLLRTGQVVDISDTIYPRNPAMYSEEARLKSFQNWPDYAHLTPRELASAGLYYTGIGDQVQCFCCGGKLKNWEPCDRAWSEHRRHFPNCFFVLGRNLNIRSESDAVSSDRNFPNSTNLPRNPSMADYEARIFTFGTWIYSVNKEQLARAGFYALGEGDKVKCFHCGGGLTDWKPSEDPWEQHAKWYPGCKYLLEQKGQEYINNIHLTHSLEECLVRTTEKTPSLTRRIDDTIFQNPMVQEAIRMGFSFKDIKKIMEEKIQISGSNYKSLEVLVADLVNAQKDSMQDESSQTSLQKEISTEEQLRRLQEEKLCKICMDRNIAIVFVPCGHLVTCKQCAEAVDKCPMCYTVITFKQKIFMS
Sequence of Dihydroorotate dehydrogenase (quinone), mitochondrial (Plasmodium falciparum (isolate 3D7)) (Q08210 whole entry, looked up): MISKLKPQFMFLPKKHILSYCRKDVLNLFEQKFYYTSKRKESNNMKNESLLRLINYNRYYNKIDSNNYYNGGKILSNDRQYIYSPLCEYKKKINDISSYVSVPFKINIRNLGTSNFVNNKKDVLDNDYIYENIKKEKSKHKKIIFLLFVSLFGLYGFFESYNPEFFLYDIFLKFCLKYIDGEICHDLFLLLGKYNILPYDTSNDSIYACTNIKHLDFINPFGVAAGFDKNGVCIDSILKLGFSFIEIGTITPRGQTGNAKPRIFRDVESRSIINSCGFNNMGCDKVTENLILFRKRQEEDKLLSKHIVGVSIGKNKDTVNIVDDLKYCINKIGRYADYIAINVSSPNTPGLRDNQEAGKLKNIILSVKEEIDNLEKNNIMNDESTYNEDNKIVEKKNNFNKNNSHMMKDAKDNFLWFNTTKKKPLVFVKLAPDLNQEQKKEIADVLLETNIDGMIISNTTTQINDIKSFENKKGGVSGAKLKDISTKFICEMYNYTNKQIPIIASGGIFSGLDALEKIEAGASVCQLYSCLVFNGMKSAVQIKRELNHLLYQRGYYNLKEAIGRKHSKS

As for `C=CCC(OC(C)=O)[C@@H]1[C@@H](N(Cc2cccc3ccccc23)C(=O)c2cccc3ccccc23)c2cc(OCCCO)ccc2N1C(=O)Cc1ccc(OC)cc1` (stereo not given in full), the z-score in experiment [1] is 2.56; in [2], 0.486; in [3], 1.7; in [4], -1.28; in experiment [5], 3.07; in experiment [6] it was 0.451 (inactive). Further, the z-score in experiment [7] was 0.402; in experiment [8] it was 0.779; in experiment [9], -0.245 (inactive); in [10] it was 0.147; in [11], -3 (inactive); in experiment [12], 1.09 (inactive). The z-score in experiment [14] was -1.48 (inactive); in experiment [15], 1.35 (inactive); in experiment [16], 0.717 (inactive); in experiment [17] it was 0.301. Also, the composite z-score in experiment [13] was 0.848 (inactive); in [18] it was 0.108; in experiment [19] it was 0.936 (inactive); in the experiment with XIP peptide (Xip251-270), -0.314.
In the case of `CC(C)C[C@@H]1NC(=O)[C@@]23C(=O)N[C@@H](Cc4ccccc4)C2[C@H](C)[C@@]2(C)O[C@H]2C3/C=C/CC/C=C/CNC(=O)[C@@H](C)NC1=O` (stereo not given in full), the z-score in [1] was 1.98; in experiment [2] it was -0.309; in [3], 0.827; in experiment [4], -0.386; in experiment [5] it was 1.82; in experiment [6], 0.918 (inactive). Besides, the z-score in [7] was -0.205; in experiment [8], 2.11; in [9], -0.613 (inactive); in experiment [10], -0.589; in [11], -1.92 (inactive); in [12] it was 0.603 (inactive). Besides, the z-score in experiment [14] was -0.209 (inactive); in [15], 2.5 (inactive); in experiment [16], 1.34 (inactive); in [17] it was 0.866. Also, the composite z-score was 0.596 (inactive) in experiment [13], -0.227 in [18], -0.804 (inactive) in [19] and -0.0387 in the experiment with XIP peptide (Xip251-270).
Consider `O=C1O[C@H](c2ccccc2)[C@H](c2ccccc2)N2[C@H]1[C@@H](C(=O)NC[C@H](O)c1ccccc1)[C@]1(C(=O)Nc3ccc(C#CC4(O)CCCCCC4)cc31)[C@H]2c1ccc(O)cc1`, for which the z-score was 1.43 in [1]; -0.641 in experiment [2]; -0.804 in experiment [3]; -1.62 in experiment [4]; -1.71 in experiment [5]; -0.947 (inactive) in [6]. Further, the z-score in [7] is -0.672; in [8] it was -0.566; in experiment [9], 0.814 (inactive); in experiment [10], 0.82; in [11], -1.55 (inactive); in experiment [12], 0.557 (inactive). For the same compound, the z-score was -0.49 (inactive) in [14], 0.487 (inactive) in [15], 0.972 (inactive) in [16] and 0.327 in experiment [17]. The composite z-score in experiment [13] is -0.154 (inactive); in experiment [18], -0.141; in [19] it was 1.05 (inactive); with XIP peptide (Xip251-270), 0.444.
For the compound `COc1ccc([Si](C)(C)[C@H]2[C@H](CC(=O)N(CCO)Cc3ccccc3)O[C@@]3(C(=O)N(Cc4ccc(N5CCC5=O)cc4)c4ccccc43)[C@@H]2C)cc1`, the z-score in experiment [1] is 0.816; in experiment [2], -0.861; in [3], -1.22; in [4], -3.56; in [5], 0.197; in experiment [6], 1.44 (inactive). In addition, the z-score in experiment [7] is -0.995; in [8] it was 0.233; in experiment [9], -1.1 (inactive); in experiment [10], 0.0408; in [11], -0.344 (inactive); in [12], -1.3 (inactive). Besides, the z-score in [14] was 1.73 (inactive); in [15], 1.61 (inactive); in experiment [16] it was 1.46 (inactive); in experiment [17], -1.97. In addition, the composite z-score was -0.983 (inactive) in experiment [13], -0.0948 in [18], 2.44 (inactive) in [19] and 0.365 in the experiment with XIP peptide (Xip251-270).
